# Compounds with a hit are over-represented: about 0.9% of the library has one in this group of screens.
# TcdB inh – TcdB glycohydrolase inhibition; P18177; TcdB glycohydrolase enzymatic assay, plate reader; inhibition, % at 9.99 µM; 0.24% of 350,000 active; AID 652162; in the data active = inhibition above about 10%
# Rv3671c inh – Rv3671c (M. tuberculosis) protease inhibition. 0.048% of 320,000 active. inhibition, % at 5.96 µM. P9WHR9. AID 2606; in the data active = inhibition above about 38%;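 also: extracellular domain of Rv3671c used as enzyme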
# RecA intein inh – blocks M. tuberculosis RecA intein splicing; P9WHJ3; cell-free RecA intein splicing, fluorescence; inhibition, % (no concentration beside the values); 0.75% of 290,000 active; AID 2221; in the data active = inhibition above about 30%
# FadD28 binding – inhibitors of Mycobacterium tuberculosis FadD28 bisubstrate binding. AID 588549. FadD28 bisubstrate probe binding, fluorescence polarization. inhibition, % at 12.5 µM. 0.22% of 360,000 active; in the data active = inhibition above about 8.5%, passing the limit was not always enough
# Mtb UGM inh – blocks M. tuberculosis UGM enzyme | purified UGM, fluorescence polarization probe displacement | AID 504406 | 0.06% of 320,000 active | inhibition, % at 10 µM; in the data active = inhibition above about 10%, passing the limit was not always enough
# Mtb BioA inh – blocks M. tuberculosis BioA enzyme activity; purified M. tuberculosis BioA enzyme, plate reader; AID 602481; 0.096% of 360,000 active; inhibition, % at 9.99 µM; in the data active = inhibition above about 40%
# GFP chromo cs – counter-screen GFP chromophore formation inhibition; shares compounds with RecA intein inh; cell-free GFP chromophore formation, fluorescence; EC50, µM; 83% of 2,100 active; AID 434968; call rule not given here
# Numbers stand for hits; 0 = inactive; ? = inconclusive; - = no result shown.
SMILES,TcdB inh,Rv3671c inh,RecA intein inh,FadD28 binding,Mtb UGM inh,Mtb BioA inh,GFP chromo cs
COC(=O)c1sc(-c2ccc(Cl)cc2)cc1NC(=O)/C=C/C(=O)O,0,0,70,0,0,0,27
Cc1ccc(S(=O)(=O)/N=C2\C=C(Nc3ccc(O)cc3)C(=O)c3ccccc32)cc1,-,0,-,?,0,0,-
CNC(=O)C[C@@H]1CC[C@H]2[C@@H](COc3ccc(NC(=O)c4cc(F)cc(F)c4)cc3C(=O)N2C)O1,0,-,-,-,-,0,-
CCCCCCCCCCOC(=O)Cn1c(COc2ccccc2)[n+](C)c2ccccc21,0,0,47,0,0,0,12
COc1ccc(-c2nc(-c3ccccc3)c(-c3cc([N+](=O)[O-])ccc3C)[nH]2)cc1O,-,0,0,0,0,0,-
COc1ccc(/C=N/n2c(N)c(S(=O)(=O)c3cccs3)c3nc4ccccc4nc32)cc1OC,-,0,0,0,0,0,-
CCOC(=O)Cn1c(COc2ccccc2OC)[n+](C)c2ccccc21,0,0,0,0,0,0,-
COc1ccc(NC(=O)c2ccccc2-c2ccccc2C(=O)O)cc1,0,0,0,0,0,0,-
CC1=NN(c2ccc(C)cc2C)C(=O)C1C(c1ccccc1)C1C(=O)N(c2ccc(C)cc2C)N=C1C (stereo not given),-,0,90,0,0,0,1.1
COc1ccc(/C(C)=N/Nc2cccc(C(=O)O)c2)cc1OC,0,0,0,0,0,0,-
Cn1c(=O)c([N+](=O)[O-])c(NCCCn2ccnc2)c2ccccc21,0,0,0,0,0,-,-
COC(=O)c1c(NC(=O)/C=C/C(=O)O)sc(C)c1-c1ccc(C)c(C)c1,-,0,63,0,0,-,38
C=CCn1c(NC(=O)c2ccc(Br)o2)c(S(=O)(=O)c2ccccc2)c2nc3ccccc3nc21,-,0,46.4,0,0,0,30.6
COc1ccc(C2C(C#N)=C(N)Oc3n[nH]c(C)c32)cc1CSc1ccccn1 (stereo not given),-,0,80.5,0,0,0,17.2
CCCCCCCCCCOC(=O)Cn1c(COc2ccc(OC)cc2)[n+](C)c2ccccc21,-,0,42,0,0,0,11
COc1cccc(-n2nnnc2S(C)(=O)=O)c1,-,0,90.8,0,0,0,7.27
COc1ccc(N(C(=O)CCl)C(C(=O)NCCc2ccccc2)c2cccs2)cc1 (stereo not given),0,0,76,0,0,0,1.7
Oc1cc(O)c2c(c1)O[C@H](c1ccc(O)c(O)c1)[C@H](O)C2,-,0,36,0,0,0,0
CC(C)Cn1c(N)c(S(=O)(=O)c2cccs2)c2nc3ccccc3nc21,-,-,47,0,-,0,29
CN(C)C(=O)Oc1cccc(OCc2n(C)c3ccccc3[n+]2C)c1,0,0,0,0,0,0,-
Cc1noc(C)c1S(=O)(=O)Nc1ccc2c(c1)CC(=O)N([C@H](C)CO)C[C@H](C)[C@@H](CN(C)S(=O)(=O)c1cccs1)O2,0,-,-,-,-,0,-
CC(C)(C)c1ccc(S(=O)(=O)/N=C2\C=C(NS(=O)(=O)c3ccccc3)C(=O)c3ccccc32)cc1,0,0,63,0,0,0,7.9
COc1ccccc1-c1cn(CC[C@H]2CC[C@@H](NC(=O)c3cnccn3)[C@H](CO)O2)nn1,-,-,-,-,-,0,-
C[C@H](CO)N1C[C@H](C)[C@H](CN(C)S(=O)(=O)c2ccccc2)OCCCC[C@H](C)Oc2ccc(NS(=O)(=O)c3ccc(Cl)cc3)cc2C1=O,0,-,-,-,-,0,-
CC1=NN(c2ccc(Cl)cc2)C(=O)C1C(c1cccc(O)c1)c1c(C)[nH]n(-c2ccc(Cl)cc2)c1=O (stereo not given),-,0,88,0,0,-,2.3
SMILES,TcdB inh,Rv3671c inh,RecA intein inh,FadD28 binding,Mtb UGM inh,Mtb BioA inh,GFP chromo cs
Cc1ccc(C2CC(c3cccs3)=NN2C(=O)CCl)cc1 (stereo not given),0,0,82,0,0,0,3.8
CSc1nnc(NC(=O)c2nc(S(=O)(=O)Cc3ccccc3F)ncc2Cl)s1,0,0,76.1,0,0,0,22.9
C[C@@H]1CCCCO[C@@H](CN(C)Cc2ccc(Cl)c(Cl)c2)[C@@H](C)CN([C@@H](C)CO)C(=O)c2cc(NS(=O)(=O)c3cn(C)cn3)ccc2O1,0,-,-,-,-,0,-
COC(=O)c1ccc(OC(=O)c2ccc(OC)c(OC)c2)c(OC)c1,-,0,0,0,0,0,-
COc1ccc(NC(=O)N(C)C[C@@H]2Oc3ccc(NC(=O)NC4CCCCC4)cc3C(=O)N([C@@H](C)CO)C[C@H]2C)cc1,0,-,-,-,-,0,-
C[C@@H]1CN([C@H](C)CO)S(=O)(=O)c2ccc(C#Cc3ccccc3)cc2O[C@H]1CN(C)C(=O)c1ccccn1,0,-,-,-,-,0,-
